# From PubChem BioAssay (Tox21)
# A number with no mark means an inactive call. Records with an inconclusive call do not appear. Where a call stands in place of a potency, no number is given. Activity calls are given as the source filed them. Unless noted, calls follow the shape of the dose curve; as a rule, active = well fitted curve in the direction sought with a large enough effect in the repeat runs; inconclusive = weak or mixed curves; inactive = no such curve, though single readings can be large; an effect the other way counts as inactive or inconclusive.
# Assays:
# [1] = target: Estrogen receptor beta (Homo sapiens) (UniProt Q92731); experiment: qHTS assay to identify small molecule agonists of the estrogen receptor beta (ER-beta) signaling pathway (AID 1259377; active = well fitted activation curve with a large enough effect in the signal ratio in the repeat runs, not every such curve was filed as active; the % refers to the signal ratio)
# Summary of the method: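 Read-out: beta-lactamase FRET fluorescence. Cell line: ER-beta-UAS-bla HEK293T in 2% charcoal-stripped FBS. Exposure: 16 hr at 37C. Substrate step: 2 h at room temperature.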
# [2] = qHTS assay to identify small molecule agonists of the estrogen receptor beta (ER-beta) signaling pathway - cell viability counter screen (AID 1259380); also: nearly all actives have a fitted effect of over 30% in size; also: potency is read from the fitted curve at half-maximal effect
# Summary of the method: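 CellTiter-Glo read, 30 min RT, same wells as bla assay; cells ER-beta-UAS-bla HEK293T; 16 hr compound, 37C; medium 2% charcoal-stripped FBS.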
# [3] = target: Estrogen receptor (Homo sapiens) (UniProt P03372); experiment: qHTS assay to identify small molecule agonists of the estrogen receptor alpha (ER-alpha) signaling pathway in the presence of an antagonist (AID 1259383; calls by dose curve; also: top concentration of the series differs between compounds; nearly all actives have a fitted effect of over 15% in size)
# Summary of the method: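 Stably transfected VM7Luc4E2 reporter cells, kept 5 days in charcoal-stripped serum, received ICI-182,780 at 10.0nM final before compound addition. Following 22hr incubation at 37C and 5% CO2, luciferase signal was read by luminescence.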
# [4] = qHTS assay to identify small molecule agonists or antagonists of the thyroid stimulating hormone receptor (TSHR) signaling pathway - wild type cell line counter screen (AID 1259384; calls by dose curve)
# Summary of the method: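 Wild-type HEK293 cells were plated 18 h at 37 C/5% CO2, pin-dosed with compound plus Ro20-1724 medium, held 30 min at room temperature, then given cAMP-d2 and anti-cAMP-cryptate; fluorescence was read after 1 h. Fifteen concentrations, triplicate.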
# [5] = target: Thyrotropin receptor (Homo sapiens) (UniProt P16473); experiment: qHTS assay to identify small molecule antagonists of the thyroid stimulating hormone receptor (TSHR) signaling pathway (AID 1259385; calls by dose curve; also: nearly all actives have a fitted effect of over 20% in size)
# Summary of the method: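 TSHR-HEK293 cells were plated and held 18 h at 37C/5% CO2, then given compound plus Ro20-1724 and stimulated with TSH at 1.5 ng/mL final. After 30 min at room temperature, cAMP was detected with cAMP-d2/anti-cAMP-cryptate (1 h) by fluorescence.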
# [6] = qHTS assay to identify small molecule agonists of the estrogen receptor alpha (ER-alpha) signaling pathway in the presence of an antagonist - cell viability counter screen (AID 1259386);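 also: cells exposed to compounds for 22 h at 37 °C before the viability read; nearly all actives have a fitted effect of over 30% in size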; also: potency is read from the fitted curve at half-maximal effect; as to activity change, negative = cytotoxicity: series mostly up to about 92 µM
# Summary of the method: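 Viability counter screen using VM7Luc4E2 (full-length ER-alpha, four ERE-luciferase). The cells were treated with compounds alongside ICI-182,780 10.0nM for 22hr, and live-cell protease fluorescence was quantified with CellTiter-Fluor.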
# [7] = qHTS assay to identify small molecule agonists of the androgen receptor (AR) signaling pathway in the presence of an antagonist - cell viability counter screen (AID 1259379); also: nearly all actives have a fitted effect of over 25% in size; also: potency is read from the fitted curve at half-maximal effect;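 as to activity change, negative = cytotoxicity: MDA-kb2 human breast cancer cells carrying an MMTV luciferase reporter; series mostly up to about 92 µM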
# Summary of the method: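 Seed MDA-kb2 at 3,000 cells/well; incubate 5 hr, 37C, 0% CO2. Add nilutamide to 3.0uM final, then pin compounds at 15 concentrations. Incubate 16 hr. Add CellTiter-Fluor at 15 hr, read fluorescence after 1 hr.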
# [8] = target: Androgen receptor (Homo sapiens) (UniProt P10275); experiment: qHTS assay to identify small molecule agonists of the androgen receptor (AR) signaling pathway in the presence of an antagonist (AID 1259381; calls by dose curve; also: nearly all actives have a fitted effect of over 15% in size)
# Summary of the method: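 Test compounds at 15 concentrations were incubated for 16hr with MDA-kb2 reporter cells in presence of 3.0uM nilutamide (final). Signal: ONE-Glo luciferase luminescence.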
# [9] = target: Estrogen receptor beta (Homo sapiens) (UniProt Q92731); experiment: qHTS assay to identify small molecule antagonists of the estrogen receptor beta (ER-beta) signaling pathway (AID 1259378; active = well fitted inhibition curve with a large enough effect in the signal ratio in the repeat runs, not every such curve was filed as active; the % refers to the signal ratio)
# Summary of the method: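 ER-beta-UAS-bla HEK293T (GripTite) cells in 2% charcoal-stripped FBS medium were preincubated 6 hr at 37C, dosed with compound, then stimulated with 1 nM E2 (final) for 16 hr; beta-lactamase reporter read by B/G FRET fluorescence after 2 hr substrate loading.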
# [10] = qHTS assay to identify small molecule antagonists of the estrogen receptor beta (ER-beta) signaling pathway - cell viability counter screen (AID 1259382); also: nearly all actives have a fitted effect of over 55% in size; also: potency is read from the fitted curve at half-maximal effect; as to activity change, negative = cytotoxicity: series mostly up to about 92 µM
# Summary of the method: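 In this multiplexed counter screen, cells were seeded at 2,000 per well in medium with 2% charcoal-stripped FBS and incubated 6 hr before compound and 1nM final E2 were added. Sixteen hours later, ATP-based luminescence reported viability.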
# Chain of Androgen receptor (Homo sapiens) (P10275 whole entry, looked up): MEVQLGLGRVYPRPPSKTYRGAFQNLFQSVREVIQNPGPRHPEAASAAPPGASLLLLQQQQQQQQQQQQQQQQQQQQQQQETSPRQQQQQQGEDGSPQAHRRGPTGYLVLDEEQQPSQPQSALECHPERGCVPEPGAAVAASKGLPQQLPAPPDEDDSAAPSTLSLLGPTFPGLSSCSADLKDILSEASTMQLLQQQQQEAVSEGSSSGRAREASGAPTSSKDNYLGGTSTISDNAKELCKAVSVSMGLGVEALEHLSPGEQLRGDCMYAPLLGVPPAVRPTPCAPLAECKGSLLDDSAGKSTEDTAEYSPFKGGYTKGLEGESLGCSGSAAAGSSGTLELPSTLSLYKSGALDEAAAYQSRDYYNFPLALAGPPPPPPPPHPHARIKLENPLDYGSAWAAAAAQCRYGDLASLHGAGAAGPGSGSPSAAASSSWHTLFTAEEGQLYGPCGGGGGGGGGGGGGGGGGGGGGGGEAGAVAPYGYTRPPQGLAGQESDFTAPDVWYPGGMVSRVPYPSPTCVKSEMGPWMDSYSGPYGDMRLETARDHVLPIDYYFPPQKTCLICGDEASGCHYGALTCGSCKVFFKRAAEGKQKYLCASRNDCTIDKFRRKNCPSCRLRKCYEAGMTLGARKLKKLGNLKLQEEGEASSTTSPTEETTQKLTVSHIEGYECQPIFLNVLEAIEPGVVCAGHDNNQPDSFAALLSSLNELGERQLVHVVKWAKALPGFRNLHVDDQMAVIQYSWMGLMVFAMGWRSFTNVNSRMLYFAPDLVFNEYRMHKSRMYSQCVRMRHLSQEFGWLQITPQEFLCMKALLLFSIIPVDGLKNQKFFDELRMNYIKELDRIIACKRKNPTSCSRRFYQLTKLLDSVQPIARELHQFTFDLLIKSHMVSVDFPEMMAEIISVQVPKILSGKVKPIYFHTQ
# Chain of Estrogen receptor beta (Homo sapiens) (Q92731 whole entry, looked up): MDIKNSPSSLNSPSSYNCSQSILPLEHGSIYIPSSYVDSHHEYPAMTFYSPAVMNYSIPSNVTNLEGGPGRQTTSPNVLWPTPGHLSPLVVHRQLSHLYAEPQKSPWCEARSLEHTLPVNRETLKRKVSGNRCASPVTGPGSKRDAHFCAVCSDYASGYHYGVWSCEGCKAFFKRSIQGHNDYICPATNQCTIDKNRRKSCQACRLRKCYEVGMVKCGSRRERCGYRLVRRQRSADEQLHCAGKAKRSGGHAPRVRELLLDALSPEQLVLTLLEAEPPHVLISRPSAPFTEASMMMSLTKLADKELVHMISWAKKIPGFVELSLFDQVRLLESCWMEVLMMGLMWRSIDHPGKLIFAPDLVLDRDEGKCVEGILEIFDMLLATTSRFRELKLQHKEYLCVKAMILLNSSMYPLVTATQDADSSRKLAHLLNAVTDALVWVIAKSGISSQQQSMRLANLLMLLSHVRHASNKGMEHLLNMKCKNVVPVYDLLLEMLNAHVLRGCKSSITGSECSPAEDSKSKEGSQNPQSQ
# Chain of Thyrotropin receptor (Homo sapiens) (P16473 whole entry, looked up): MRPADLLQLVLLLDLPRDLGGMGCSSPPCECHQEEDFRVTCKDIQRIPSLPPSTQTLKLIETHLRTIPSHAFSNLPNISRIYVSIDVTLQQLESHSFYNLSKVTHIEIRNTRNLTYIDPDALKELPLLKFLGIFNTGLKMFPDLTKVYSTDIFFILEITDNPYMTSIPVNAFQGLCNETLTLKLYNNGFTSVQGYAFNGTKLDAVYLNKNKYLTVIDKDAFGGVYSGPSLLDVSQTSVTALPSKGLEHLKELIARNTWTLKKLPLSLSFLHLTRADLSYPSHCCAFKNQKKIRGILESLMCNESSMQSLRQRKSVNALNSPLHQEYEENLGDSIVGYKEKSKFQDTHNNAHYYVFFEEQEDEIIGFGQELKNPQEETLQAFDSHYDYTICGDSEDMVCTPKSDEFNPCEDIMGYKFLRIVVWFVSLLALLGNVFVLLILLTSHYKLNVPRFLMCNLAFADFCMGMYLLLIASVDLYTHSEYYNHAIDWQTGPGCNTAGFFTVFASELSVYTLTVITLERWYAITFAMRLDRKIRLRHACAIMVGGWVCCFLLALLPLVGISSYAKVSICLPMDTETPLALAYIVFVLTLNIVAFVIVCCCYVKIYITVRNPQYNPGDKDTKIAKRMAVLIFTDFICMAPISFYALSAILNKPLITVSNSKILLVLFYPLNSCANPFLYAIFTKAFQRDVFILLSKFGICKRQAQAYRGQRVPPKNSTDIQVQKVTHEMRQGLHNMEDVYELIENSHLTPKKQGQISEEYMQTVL
# Chain of Estrogen receptor (Homo sapiens) (P03372 whole entry, looked up): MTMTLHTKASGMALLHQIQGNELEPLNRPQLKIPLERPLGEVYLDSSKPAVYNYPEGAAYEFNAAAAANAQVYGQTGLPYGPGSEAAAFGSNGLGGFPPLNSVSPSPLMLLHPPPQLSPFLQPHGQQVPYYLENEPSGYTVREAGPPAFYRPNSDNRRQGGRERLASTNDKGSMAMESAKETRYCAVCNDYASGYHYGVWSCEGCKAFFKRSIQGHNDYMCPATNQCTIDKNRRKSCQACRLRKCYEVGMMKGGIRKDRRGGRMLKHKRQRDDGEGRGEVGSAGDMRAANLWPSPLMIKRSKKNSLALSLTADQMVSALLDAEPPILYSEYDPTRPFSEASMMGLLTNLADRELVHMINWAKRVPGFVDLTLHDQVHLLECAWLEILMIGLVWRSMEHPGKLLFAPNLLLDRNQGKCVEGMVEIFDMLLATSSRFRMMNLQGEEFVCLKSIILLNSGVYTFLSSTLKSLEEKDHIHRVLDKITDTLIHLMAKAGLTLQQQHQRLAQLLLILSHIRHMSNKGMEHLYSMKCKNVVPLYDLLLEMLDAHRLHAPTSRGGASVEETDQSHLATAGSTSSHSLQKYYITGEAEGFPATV
structure (smiles),measurement,setting,value
CCCOC(C(=O)OC1CCN(C)CC1)(c1ccccc1)c1ccccc1,Potency,[1],inactive
same,Potency,[2],26.6 µM (active)
same,Potency,[3],inactive
same,Potency,[4],inactive
same,Potency,[5],inactive
same,Potency,[6],inactive
O=S(c1cc(Cl)cc(Cl)c1O)c1cc(Cl)cc(Cl)c1O,Potency,[7],inactive
same,Potency,[2],29.8 µM (active)
same,Potency,[8],inactive
same,Potency,[3],inactive
same,Potency,[4],inactive
same,Potency,[5],inactive
same,Potency,[6],inactive
CCNc1cc(O)ccc1C,Potency,[9],inactive
same,Potency,[7],inactive
same,Potency,[2],inactive
same,Potency,[10],inactive
same,Potency,[3],inactive
same,Potency,[4],inactive
same,Potency,[6],inactive
COc1ccc2cccc(CCNC(C)=O)c2c1,Potency,[9],inactive
same,Potency,[7],inactive
same,Potency,[8],inactive
same,Potency,[10],inactive
same,Potency,[3],inactive
same,Potency,[6],inactive
CC(=O)OC[C@H]1O[C@@H](n2ncc(=O)[nH]c2=O)[C@H](OC(C)=O)[C@@H]1OC(C)=O,Potency,[7],inactive
same,Potency,[2],1.33 µM (active)
same,Potency,[8],inactive
same,Potency,[3],inactive
same,Potency,[4],inactive
same,Potency,[5],inactive
same,Potency,[6],inactive
COc1cc2c(cc1OC)C(C(C(=O)N(CCc1ccc(OC)c(OC)c1OC)CCc1ccc(OC)c(OC)c1OC)c1ccccc1)=NCC2 (centres undefined),Potency,[1],inactive
same,Potency,[2],inactive
same,Potency,[10],inactive
same,Potency,[4],inactive
Brc1c2ccccc2cc2ccccc12,Potency,[9],inactive
same,Potency,[7],inactive
same,Potency,[2],61.8 µM (active)
same,Potency,[3],inactive
same,Potency,[4],inactive
same,Potency,[6],inactive
Brc1c2ccccc2c(Br)c2ccccc12,"activity, negative = inhibition",[9],14.5% [at 8.39 µM]
same,"activity change, negative = cytotoxicity",[7],0.897% [at 8.39 µM]
same,"activity change, negative = cytotoxicity",[2],1.65% [at 8.39 µM]
same,"activity change, negative = cytotoxicity",[10],7.62% [at 8.39 µM]
same,activation,[3],-0.192% [at 8.39 µM]
same,cAMP activity change,[4],"1.89% [at 8.39 µM, active compounds read high]"
same,"activity change, negative = inhibition",[5],-6.18% [at 8.39 µM]
same,"activity change, negative = cytotoxicity",[6],2.81% [at 8.39 µM]
O=C(O)C1(C(=O)O)CCC1.[NH2-].[NH2-].[Pt+2],Potency,[9],inactive
same,Potency,[7],inactive
same,Potency,[2],inactive
same,Potency,[10],inactive
same,Potency,[3],inactive
same,Potency,[4],inactive
same,Potency,[5],inactive
same,Potency,[6],inactive
Cc1nn(C)c(Oc2ccccc2)c1/C=N/OCc1ccc(C(=O)OC(C)(C)C)cc1,Potency,[7],30.6 nM (active)
same,Potency,[2],inactive
same,Potency,[8],inactive
same,Potency,[10],inactive
same,Potency,[3],inactive
same,Potency,[4],inactive
same,Potency,[6],0.0863 µM (active)
Nc1cccc([N+](=O)[O-])c1,Potency,[9],inactive
same,Potency,[7],inactive
same,Potency,[2],inactive
same,Potency,[8],inactive
same,Potency,[10],inactive
same,Potency,[3],inactive
same,Potency,[6],inactive
CC(C)(C)Cl,Potency,[9],inactive
same,Potency,[7],inactive
same,Potency,[2],inactive
same,Potency,[10],inactive
same,Potency,[3],inactive
same,Potency,[4],inactive
same,Potency,[5],inactive
same,Potency,[6],inactive
COc1cc2nc(Cl)nc(N)c2cc1OC,Potency,[7],inactive
same,Potency,[2],inactive
same,Potency,[8],inactive
same,Potency,[10],inactive
same,Potency,[3],inactive
same,Potency,[6],inactive
CC[N+](C)(CC)CCOC(=O)C(O)(c1ccccc1)C1CCCCC1 (centres undefined),Potency,[7],inactive
same,Potency,[2],inactive
same,Potency,[10],inactive
same,Potency,[3],inactive
same,Potency,[4],inactive
same,Potency,[5],inactive
Clc1ccc2c(c1)CCc1cccnc1C2=C1CCNCC1,Potency,[1],inactive
same,Potency,[2],33.5 µM (active)
same,Potency,[10],18.8 µM (active)
same,Potency,[3],inactive
same,Potency,[4],inactive
same,Potency,[6],inactive
C=C(C)C(=O)OCC,Potency,[9],inactive
same,Potency,[7],inactive
same,Potency,[2],inactive
same,Potency,[10],inactive
same,Potency,[3],inactive
same,Potency,[4],inactive
same,Potency,[5],inactive
same,Potency,[6],inactive
CN(C)c1ccc(C(c2ccccc2)c2ccc(N(C)C)cc2)cc1,Potency,[7],inactive
same,Potency,[2],17.2 µM (active)
same,Potency,[8],inactive
same,Potency,[4],inactive
same,Potency,[6],inactive
CC(=O)c1ccc2c(c1)N(CCCN(C)C)c1ccccc1S2,Potency,[1],inactive
same,Potency,[7],inactive
same,Potency,[3],inactive
same,Potency,[4],inactive
same,Potency,[5],inactive
same,Potency,[6],inactive
O=C1[C@H]2CCCC[C@H]2C(=O)N1CCCCN1CCN(c2nsc3ccccc23)CC1,Potency,[1],inactive
same,Potency,[10],inactive
same,Potency,[3],inactive
same,Potency,[4],inactive
same,Potency,[5],inactive
same,Potency,[6],29.8 µM (active)
NS(=O)(=O)c1ccc(N2CCCCS2(=O)=O)cc1,Potency,[7],inactive
same,Potency,[2],inactive
same,Potency,[8],inactive
same,Potency,[10],inactive
same,Potency,[3],inactive
same,Potency,[4],inactive
same,Potency,[5],inactive
same,Potency,[6],inactive
CN(C)CCOC(c1ccccc1)c1ccc(Br)cc1 (centres undefined),Potency,[7],inactive
same,Potency,[2],23.7 µM (active)
same,Potency,[8],inactive
same,Potency,[3],inactive
same,Potency,[4],inactive
same,Potency,[5],inactive
same,Potency,[6],inactive
